VDR inh – vitamin D3 receptor (human) inhibition; VDR-SRC2-3 peptide fluorescence polarization, 2 h; Potency, µM, inactives show max response, negative = inhibition, hits mostly inhibitors; 400,000 tested, 0.93% active; P11473; further: on the % scale 0 is the no-effect control and ±100 the full control effect
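Fluorescence polarization assay measuring small-molecule disruption of VDR binding to the coregulator peptide SRC2-3. Compounds were pin-transferred (23 nl) into the reagent mix and incubated 2 h at room temperature before reading.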
Tb PFK block – inhibitors of T. brucei phosphofructokinase; O15648; T. brucei PFK, ADP-Glo luminescence; Potency, µM (titrated, usually from 57.5 µM), without a hit: top-dose activity, negative = inhibition, usual class: inhibitors; 330,000 tested, 0.17% active;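 further: 0% = uninhibited 1x PFK enzyme wells and -100% = no-enzyme wells; nearly all actives have a fitted effect of over 60% in size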
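In TEA buffer at pH 8.0 with 5 mM MgCl2, enzyme (1.25 nM) converted F6P (0.5 mM) and ATP (0.1 mM) for 45 min at room temperature. ADP product was read by luciferase luminescence.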
PLK1 PBD block – blocks phosphopeptide binding to human PLK1 polo-box domain; Potency, µM, inactives show max response, negative = inhibition, actives largely listed as inhibitors; Plk1 PBD binding of FITC phosphopeptide, fluorescence polarization; 360,000 tested, 2.8% active; further: series mostly up to about 57 µM; on the % scale 0 is the no-effect control and ±100 the full control effect; nearly all actives have a fitted effect of over 65% in size
Target sequence (P53350 whole entry, looked up, the tested form may be a part): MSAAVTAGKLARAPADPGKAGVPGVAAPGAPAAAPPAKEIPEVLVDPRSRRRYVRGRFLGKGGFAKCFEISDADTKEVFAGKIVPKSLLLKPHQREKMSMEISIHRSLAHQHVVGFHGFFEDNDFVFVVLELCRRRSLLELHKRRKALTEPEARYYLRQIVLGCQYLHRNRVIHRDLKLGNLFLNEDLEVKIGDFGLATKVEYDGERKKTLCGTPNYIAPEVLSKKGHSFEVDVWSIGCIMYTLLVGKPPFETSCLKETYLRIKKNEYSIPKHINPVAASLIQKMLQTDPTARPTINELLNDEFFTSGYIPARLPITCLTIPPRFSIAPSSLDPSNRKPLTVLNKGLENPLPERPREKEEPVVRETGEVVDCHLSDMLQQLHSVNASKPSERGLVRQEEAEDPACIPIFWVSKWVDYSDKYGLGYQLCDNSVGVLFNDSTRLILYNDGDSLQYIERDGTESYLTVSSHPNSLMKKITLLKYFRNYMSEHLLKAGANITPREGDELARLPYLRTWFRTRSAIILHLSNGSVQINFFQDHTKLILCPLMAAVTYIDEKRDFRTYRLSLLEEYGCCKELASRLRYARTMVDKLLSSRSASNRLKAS
BRCA1 expr act – BRCA1 expression activation | MCF7-BRCA1-FFLuc reporter, luminescence, 48 h; response scale: scaled: vehicle 0%, 10 µM genistein 100% | 380,000 tested, 1.1% active | Potency, µM (top dose mostly 46.1 µM), inactives show top-dose activation, actives largely listed as activators | AID 624202; further: nearly all actives have a fitted effect of over 80% in size
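Luminescence from a BRCA1-driven firefly luciferase in MCF7 cells was read after 48 h compound exposure at 37 C. Data normalized against DMSO and a 10microM genistein activation control, then curve-fitted across the titration.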
* = called active by the depositor; ? = inconclusive; nt = no result shown. Hits are enriched below; roughly 3.9% of the tested compounds scored in any of these assays. The call rests on the fitted dose curve; in most records, active means well fitted curve in the direction sought with a large enough effect; inconclusive means small, poorly fitted or top-dose-only effect, or another doubt; inactive means no such curve, though single readings can be large; an effect the other way counts as inactive or inconclusive. Potency means the concentration at half of the fitted maximal effect.

SMILES | VDR inh | Tb PFK block | PLK1 PBD block | BRCA1 expr act
N#CC(C#N)=C1C=CC=CN1/C(=C\c1ccccc1Cl)C(=O)c1ccccc1 | ? | -23.1% | 1.68µM* | -91.7%
Clc1cccc(CNc2ccn3nc(-c4cccs4)cc3n2)c1 | nt | nt | -10.5% | 8.91µM*
O=C(O)c1ccccc1C(=O)Nc1nccs1 | -3.1% | -3.5% | -3.9% | 7.0%
COc1ccc(N2CCN(S(=O)(=O)c3ccc(-c4cc(C(F)(F)F)on4)s3)CC2)cc1 | 2.1% | nt | nt | nt
Cc1ccc(S(=O)(=O)NN2C(=O)/C(=C/c3ccc(F)cc3)SC2=S)cc1 | -27.4% | 14.3% | ? | -6.0%
O=C(C1CC=CCC1)N1CCN(C(=O)C2CC=CCC2)CC1 (centres undefined) | -22.4% | -3.4% | 29.9µM* | 7.2%
COCCNC(=O)CN(Cc1ccc2c(c1)OCO2)C(=O)CCC(=O)Nc1nccs1 | ? | -7.6% | 3.36µM* | -5.6%
Cc1ccc(-n2ncc(Cl)c2C(=O)NCc2ccccc2)cc1 | -6.4% | 2.5% | 5.0% | 11.2µM*
CCCn1c(C)cc(C(=O)COc2ncnc3sccc23)c1C | 6.1% | 0.5% | -2.7% | 74.9%
O=C(Cn1c(=O)n(-c2ccc(Cl)cc2)c(=O)c2oc3ccccc3c21)Nc1ccccc1 | 8.7% | nt | nt | nt
Cc1ccc(C)c2c1[nH]c1ccccc12 | 2.9% | -0.4% | -3.8% | 18.7%
Cc1ccsc1/C=N/Nc1ncc(Cl)cc1Cl | 3.8% | 1.7% | -7.6% | ?
CCOC(=O)/C(C#N)=C/Nc1ccccc1OC | -10.7% | 0.4% | -2.2% | 2.24µM*
CCN(CC#CCC(O)(c1ccccc1)c1ccccc1)C(C)C | -26.5% | 4.4% | 26.7µM* | -13.9%
Cc1ccc(Nc2nnns2)cc1 | 79.4µM* | -7.9% | 23.8µM* | -13.2%
Cc1cc(C)c2nc(N3C(=O)C(O)=C(C(=O)c4ccco4)C3c3cccc(O)c3)sc2c1 (centres undefined) | 79.4µM* | -0.1% | 26.7µM* | -12.6%
COC1=CC(=O)C=C(OC)C1=O | 22.4µM* | nt | 5.97µM* | -50.1%
CCN(CC)S(=O)(=O)c1ccc(N2CCOCC2)c(NS(=O)(=O)c2ccc(C(C)C)cc2)c1 | 35.5µM* | -8.8% | ? | -1.3%
CCC(=O)N1CCc2cc(S(=O)(=O)NC(C(=O)NCCc3ccc(Cl)cc3)C(C)C)ccc21 (centres undefined) | 1.0% | nt | nt | nt
CC(C)Oc1cccc(C(=O)Nc2nnc([C@@H]3C[C@H](O)[C@@H](CO)O3)s2)c1 | nt | nt | -1.3% | 12.6%
Cn1c(N)c(C(=O)Nc2ccc3ccccc3c2)sc1=S | -24.9% | -1.5% | ? | 55.0%
Cc1c(C(=O)N2CCOCC2)c(S(=O)(=O)Nc2ccc(C(C)C)cc2)c(C)n1C | ? | -0.8% | 26.7µM* | -2.0%
O=[N+]([O-])c1ccccc1N=Nc1ccc(O)cc1O | -11.9% | nt | -5.4% | 36.6%
Cc1ccc(CN2C(=O)CN(C3CCC(C)CC3)C(=O)C2c2ccc(F)cc2)cc1 (centres undefined) | 4.0% | nt | nt | nt
O=C(OCC1CCCO1)c1ccc2c(c1)N(Cc1ccccc1)C(=O)c1ccccc1S2(=O)=O (centres undefined) | 2.0% | nt | nt | nt
SMILES | VDR inh | Tb PFK block | PLK1 PBD block | BRCA1 expr act
Cc1ccc(NC(=O)COC(=O)c2ccccc2OCC(=O)Nc2ccc(Br)cc2)c(C)c1 | nt | nt | nt | 15.3%
CCC1=NC(c2ccc(OC)cc2)N(O)C1(C)C (centres undefined) | 7.6% | 0.1% | -0.6% | -18.7%
CC(=O)Nc1ccc(S[C@@H](CCN2CC[C@H](O)CCC2=O)c2ccccc2)cc1 | -15.0% | -0.3% | 13.4µM* | 8.1%
CCc1ccc(/C=C/C(=O)c2ccc(N3CCOCC3)cc2)cc1 | -11.1% | -6.8% | -7.9% | -0.9%
COc1cc2c(cc1OC)C(c1ccccc1[N+](=O)[O-])=NCC2 | nt | nt | 5.0% | 9.4%
CCSc1nc(-c2cccc(Cl)c2)nc2c1Cc1c(CO)cnc(C)c1O2 | 2.2% | nt | nt | nt
Cc1cc(C)c2c(N)c(C(=O)NNC(=O)c3ccccc3)sc2n1 | 18.9% | 5.1% | -22.8% | 8.91µM*
Fc1cccc(NC(=S)NNc2ccccc2)c1 | 39.8µM* | -0.4% | ? | -12.0%
O=C(CCc1ccc(S(=O)(=O)NC2CCCCC2)cc1)Nc1ccccc1 | -12.4% | -8.7% | 26.7µM* | -18.9%

Assay outcomes (PubChem BioAssay)
